Screening results: PubChem, National Center for Advancing Translational Sciences (NCATS)
ATXN2 expr inh – Primary qHTS for Inhibitors of ATXN expression | HEK-293 ATXN2-luciferase reporter, luminescence, 24 h | Potency, µM (doses to about 57 µM), for inactives: at the highest dose activity change, negative = inhibition, actives largely listed as inhibitors | 0.72% of 360,000 active; further: on the % scale 0 is the no-effect control and ±100 the full control effect; nearly all actives have a fitted effect of over 55% in size
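qHTS (up to 57 uM final) was run with 24 h compound exposure of reporter cells at 37 °C. Each well was multiplexed: SteadyGlo luminescence measured ATXN2-luciferase expression after a fluorogenic Gly-Phe-AFC viability readout (25 uM final).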
TGFb SMAD3 inh – qHTS for Inhibitors of TGF-b; Potency, µM (series often up to 46.1 µM), for inactives: at the highest dose activity, negative = inhibition, usual class: inhibitors; 1.2% of 410,000 active; AID 588855, 2011; HepG2 CAGA-GFP TGF-b/SMAD3 reporter, GFP fluorescence, 18 h; TGF-beta stimulated, 500 pg/mL final; further: on the % scale 0 is the no-effect control and ±100 the full control effect; nearly all actives have a fitted effect of over 65% in size
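Inhibition was scored as loss of TGF-beta-induced (500 pg/mL final, 18 hours, 37 degrees C) GFP in HEPG2 cells carrying a CAGA-GFP reporter, in DMEM with 1% FBS. Well GFP was summed per cell; Activity was normalised to unstimulated and stimulated DMSO wells, then concentration-response fitting.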
DT40 TDP1 CPT – qHTS for Inhibitors of human tyrosyl-DNA phosphodiesterase 1 (TDP1): qHTS in cells in presence of CPT; AID 686979, 2013; chicken DT40 Tdp1-/-;hTDP1 cells + 20 nM CPT, ATP luminescence, 48 h; 12% of 420,000 active; Potency, µM (top dose mostly 46.2 µM), for inactives: top-dose activity change, negative = growth inhibition, most hits filed as inhibitors; further: on the % scale 0 is the no-effect control and ±100 the full control effect; nearly all actives have a fitted effect of over 55% in size
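Cell growth measured by CellTiter-Glo luminescence after a minimum 48 h, 37 C compound exposure with 20 nM CPT in Tdp1-knockout DT40 cells stably expressing hTDP1, seeded 400/well; qHTS titration format.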
DT40 TDP1 no CPT – qHTS for Inhibitors of human tyrosyl-DNA phosphodiesterase 1 (TDP1): qHTS in cells in absence of CPT | DT40 Tdp1-/- hTDP1 cells, no CPT, ATP luminescence, 48 h | Potency, µM (top dose mostly 46.2 µM), for inactives: at the highest dose activity change, negative = growth inhibition, hits mostly inhibitors | AID 686978, 2013 | 15% of 420,000 active; further: on the % scale 0 is the no-effect control and ±100 the full control effect; nearly all actives have a fitted effect of over 55% in size
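Growth of hTDP1-complemented DT40 Tdp1-knockout cells is measured by ATP luminescence after at least 48 hr compound exposure at 37 °C, with DMSO substituting for the 20 nM CPT used in the parallel screen.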
HepG2 viability – qHTS for Inhibitors of TGF-b: Cytotox Counterscreen | HepG2 CAGA-GFP viability, ATP luminescence, 18 h | Potency, µM (titrated, usually from 46.1 µM), without a hit: at the highest dose activity change, negative = cytotoxicity, hits mostly cytotoxic | 0.76% of 410,000 active | AID 588856, 2011
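HepG2 CAGA-GFP cells (1000/well, DMEM with 1% FBS) received compound, then TGF-beta at 500 pg/mL final, and were incubated 18 hours at 37 degrees C. Viability was read by CellTiter-Glo luminescence. Media-only wells were set as complete cell-killing and DMSO as no toxicity.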
ATXN viability – Viability Counterscreen for Primary qHTS for Inhibitors of ATXN expression; Potency, µM (top dose mostly 56.7 µM), usual class: cytotoxic; 0.49% of 400,000 active; AID 651635, 2014; S2 cells (HEK-293 line with an ATXN2-luciferase reporter) viability, CellTiter-Fluor protease fluorescence, 24 h; further: nearly all actives have a fitted effect of over 40% in size
Active calls of the source: *; i = inactive; ? = inconclusive; / = no result given; [ ] = remark or other dose. This is a sample that favours compounds with a hit; in the whole collection about 17% have one here. The call rests on the fitted dose curve; in most records, active means well fitted curve in the direction sought with a large enough effect; inconclusive means small, poorly fitted or top-dose-only effect, or another doubt; inactive means no such curve, though single readings can be large; an effect the other way counts as inactive or inconclusive. Potency means the concentration at half of the fitted maximal effect.

SMILES | ATXN2 expr inh | TGFb SMAD3 inh | DT40 TDP1 CPT | DT40 TDP1 no CPT | HepG2 viability | ATXN viability
CC(=O)c1c(C)[nH]c(C(=O)COC(=O)CCCOc2ccccc2)c1C | / | 5% | 5% | -3% | -22% | i
Cc1c(NC(=O)c2ccc(N3CCC(C)CC3)c([N+](=O)[O-])c2)cccc1-c1nc2ccccc2o1 | -10% | 21% | ? | ? | 6% | i
CN1CCN(CCOc2ccc(Cc3ccccc3)cc2)CC1 | -14% | 10% | ? | 4.6µM* | -22% | i
CC1(C(=O)NS(=O)(=O)c2ccc(F)cc2F)CCN1C(=O)CC1CCCCC1 (centres undefined) | 15% | 10% | 6% | 2% | 0% | i
CC(=O)C(Cc1ccccc1)NC(=O)CCl (centres undefined) | 31% | -7% | ? | -9% | -10% | i
CC(/C=C/c1ccc2c(c1)OCO2)=N\NC(=O)c1cccc([N+](=O)[O-])c1 | ? | 15% | 21µM* | 15µM* | -42% | i
O=C(NCCN1CCC(n2c(=O)[nH]c3ccccc32)CC1)N1c2ccccc2Sc2ccccc21 | 5% | / | ? | 16µM* | / | i
CCOC(=O)CSc1nc2cc(OC)ccc2cc1C#N | 88% | 13% | 16µM* | 23µM* | -17% | i
O=C(O)c1cc2c(s1)-c1ccccc1OC2 | -5% | 10% | -23% | -22% | 1% | i
CC(C)(C)c1ccc(S(=O)(=O)N2CCN(C(=O)C3CCC3)CC2)cc1 | -1% | 0% | 8.2µM* | 18µM* | 3% | i
Cc1cc(C)c(C#N)c(N2CCN(S(=O)(=O)Cc3ccccc3)CC2)n1 | 3% | 0% | ? | 6% | -4% | i
CC(C)(C)CC(C)(C)N=C1Nc2cc(Cl)c(Cl)cc2N[C@]12C[C@H]1CCCC(=O)N3CC[C@@H](C2)[C@@H]13 | / | 7.1µM* | ? | 11µM* | -44% | /
COc1ccc(-n2nc3c(N4CCC(C(=O)NCCc5ccccc5C)CC4)nnc(C)c3c2C)cc1 | ? | -20% | ? | 16µM* | -31% | ?
CC(C)(C)c1ccc(S(=O)(=O)N2CCN(C(=O)C3=COCCO3)CC2)cc1 | -14% | -20% | 29µM* | ? | -5% | i
CC(C)n1cnc2c(Nc3cccc(Cl)c3)nc(NCCCO)nc21 | -34% | ? | 21µM* | 16µM* | -15% | ?
COCCNc1nnc(SCC(=O)NNC(=O)c2ccc([N+](=O)[O-])cc2)s1 | -1% | -1% | 16% | -8% | -1% | i
CCc1ccc(NC(=O)C2(C)Cc3ccccc3C(=O)O2)cc1 (centres undefined) | 18% | 6% | -28% | ? | -3% | i
Cc1cnc(C(=O)N2CCCC(C(=O)c3ccc(C(C)(C)C)cc3)C2)cn1 (centres undefined) | -16% | -15% | ? | 23µM* | -25% | i
COc1ccccc1C(=O)N(Cc1cc2cccc(C)c2nc1N1CCC(O)CC1)C1CC1 | / | / | -7%[9.04 µM] | 16µM* | / | i
CCOC(=O)c1cc2c(=O)n3ccccc3nc2n(Cc2ccco2)c1=NC(=O)c1c(F)cccc1Cl | 2% | ? | ? | 21µM* | 6% | /
O=S(=O)(Nc1ccc(C(O)(C(F)(F)F)C(F)(F)F)cc1)c1cccc2ccccc12 | 0% | ? | 16µM* | 21µM* | -97% | /
CC(=O)N1CCN(c2cc(-c3ccccc3)nc3cc(-c4cccc(Cl)c4)nn23)CC1 | -6% | 9% | 21µM* | 10µM* | 2% | i
Cc1ccc(S(=O)(=O)N(C)C)cc1NC(=O)COC(=O)c1sc2cc(Cl)ccc2c1Cl | 5% | 6% | ? | -2% | 2% | i
O=C(/C=C/c1ccccc1Cl)NC1CCCCC1 | / | -5% | 1% | ? | -8% | i
COc1ccccc1N1CCN(C(=O)C2CC2)CC1 | 14% | -4% | 8% | -11% | 0% | i
SMILES | ATXN2 expr inh | TGFb SMAD3 inh | DT40 TDP1 CPT | DT40 TDP1 no CPT | HepG2 viability | ATXN viability
O=C(COC(=O)CNC(=O)c1ccc2c(c1)OCO2)Nc1ncc(Cl)cc1Cl | 5% | 17% | 8% | 10% | 3% | i
COc1ccc(-c2nnc(-c3ccccc3)o2)cc1OC | / | 4% | -22% | ? | -9% | /
COc1ccccc1OCCn1cc(C(=O)c2cccs2)c2ccccc21 | / | ? | ? | 10µM* | -28% | /
COc1ccc(C)cc1NC(=O)C(=O)NCC1(c2ccccc2)CCCC1 | -5% | 16% | ? | ? | -9% | i
COc1cc(SC)ccc1C(=O)NCCc1ccccc1 | 33% | -27% | 15µM* | -107% | -20% | i
Cc1cccc(CCNC(=O)c2ccc(CSCc3cccc(Cl)c3)o2)c1 | -14% | ? | ? | ? | -29% | i
O=c1c2oc3ccccc3c2n(Cc2ccccc2F)c(=O)n1Cc1ccc2c(c1)OCO2 | / | -21% | 0% | ? | -3% | /
COc1ccc(C(=O)Nc2ccc3nc(SCC(=O)N(C)c4ccccc4)sc3c2)cc1 | ? | ? | ? | 16µM* | -9% | ?
COc1ccc(OC(=O)COc2ccccc2C)cc1 | -27% | 0% | -13% | -14% | -26% | i
COc1ccccc1N1CCN(S(=O)(=O)CCNC(=O)C23CC4CC(CC(C4)C2)C3)CC1 | / | ? | ? | ? | -18% | ?
CCc1ccc(C(O)c2ncc(-c3ccc4ccccc4c3)[nH]2)cc1 (centres undefined) | 8% | -15% | -10% | ? | -50% | i
Cc1cccc(NC(=O)CSc2nc(=O)n(CCCN3CCOCC3)c3c2CCCC3)c1C | / | 1% | -25% | 1% | 1% | i
CCCCNC(=O)C1(C)CCCCN1C(=O)c1ccc(C#N)cc1 (centres undefined) | 5% | 7% | 3% | -14% | 0% | i
